Results published in PubChem BioAssay (NCI).
Compounds without any hit were thinned out: in the full panel of roughly 79,000, 15% have a hit. Cut-off read from the data, not from the text of the source: active = growth inhibition above about 70%; inactive = the rest. Where a SMILES comes first, the peptide text is derived from it. [ ]: non-standard residue; d: D form. The star is where a group is joined. ξ: configuration not given here. ξL = CC(C)CC(N)C(=O)O; ClAc = O=C(CCl)*

Experiments:
[1] = NCI Yeast Anticancer Drug Screen. Data for the rad50 strain (AID 155);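 note: 0% = growth of vehicle-only cultures of the same strain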; conditions: S. cerevisiae rad50 strain growth inhibition; at 50.0 µM; hits give high values
Summary of the method: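 Compounds were tested on a yeast strain with an engineered DNA damage repair alteration; the reported value is growth inhibition normalised to vehicle treatment.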

[2] = NCI Yeast Anticancer Drug Screen. Data for the mec2-1 strain (AID 157); conditions: S. cerevisiae mec2-1 strain, at 50.0 µM, hits give high values
Summary of the method: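 Readout is yeast growth inhibition, normalised to vehicle-treated controls, in the mec2-1 strain exposed to compound.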

[3] = NCI Yeast Anticancer Drug Screen. Data for the mlh1 rad18 strain (AID 175); conditions: S. cerevisiae mlh1 rad18 strain growth inhibition; at 50.0 µM; hits give high values
Summary of the method: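 Test agents were incubated with a yeast strain of defined genotype (DNA damage repair defect). Inhibition of growth was derived by comparison with vehicle-exposed cultures.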

Measured: growth inhibition

CCOC(=O)C(CNc1ccccc1)C(=O)OCC
inactive: [1] -25.4% | [2] -3.05% | [3] -11.7%

CCN(CC)CCCOC(=O)N(Cc1ccc(Cl)cc1)C1CC1
inactive: [1] 51.2% | [2] 12.8% | [3] 46.6%

Nc1n[nH]c(=S)n1-c1ccc(Cl)cc1
inactive: [1] -14.3% | [2] -29.6% | [3] -13%

CC(=O)C1=CCC2C3CC(C)=C4CC(O)CCC4(C)C3CCC12C (stereo unspecified)
inactive: [1] 24.9% | [2] -1.15% | [3] -2.95%

O=C1NC(C2CC3C=CC2C3)Nc2ccccc21 (stereo unspecified)
inactive: [1] 6.75% | [2] 0.8% | [3] 2.7%

Cc1ccc(NC(=S)NCCO)cc1
inactive: [1] -25.4% | [2] -41.8% | [3] -13.6%

S=C1SCN(Cc2ccccc2)CN1Cc1ccccc1
inactive: [1] -10.1% | [2] -26.1% | [3] -13.3%

O=C1c2ccccc2C(=O)N1CNc1ccc(Cl)cn1
inactive: [1] -18.9% | [2] -43.9% | [3] -24.6%

Cc1ccc(CNc2cccc([N+](=O)[O-])c2)cc1
inactive: [1] 8.6% | [2] -13.6% | [3] 1.8%

CCN(CC)c1cc(C(C)(C)C)cc(C(C)(C)C)c1
inactive: [1] 0.45% | [2] -21.5% | [3] -11.1%

S=C(S)N1CCC(CCCC2CCN(C(=S)S)CC2)CC1
inactive: [1] -9.1% | [2] -22.1% | [3] -13.2%

C=CCNC(=S)N/N=C\c1cc(OC)c(OC)c(OC)c1
inactive: [1] -18.8% | [2] -44.5% | [3] -34.6%

COC(=O)c1ccc2oc(=O)cc(C)c2c1O
inactive: [1] -7.6% | [2] -7.75% | [3] 11.7%

c1ccc2c(c1)OCCOCCOc1ccccc1OCCOCCO2
inactive: [1] 3.15% | [2] 10.8% | [3] 15.1%

Clc1ccc(C=NCCN=Cc2ccc(Cl)c(Cl)c2)cc1Cl
inactive: [1] -14.5% | [2] -20.3% | [3] -9.3%

O=C(NNCN1C(=O)c2ccccc2C1=O)c1ccccc1
inactive: [1] -13.8% | [2] -15.7% | [3] -4.7%

CCCCCCCCCOCC(O)COc1ccccc1[N+](=O)[O-] (stereo unspecified)
inactive: [1] -9.2% | [2] -15.9% | [3] -5.5%

O=c1oc(/C=C/c2ccccc2)nc2cc(Cl)ccc12
inactive: [1] 19.6% | [2] 10.1% | [3] 10.4%

Cc1ccc(CNc2ccc(I)cc2)cc1
inactive: [1] 37.5% | [2] 37.9% | [3] 33.9%

CC(C)C(C(=O)c1ccccc1)c1ccccc1 (stereo unspecified)
inactive: [1] -0.3% | [2] -10.1% | [3] -3.55%

Cc1ccc(NCN2C(=O)c3ccccc3C2=O)cc1Cl
inactive: [1] 20.1% | [2] -5.55% | [3] 28.3%

CC12CC3(C)CC(C)(C1)CC(C(Cl)C(=O)O)(C2)C3 (stereo unspecified)
inactive: [1] 50.7% | [2] 22.8% | [3] 29.2%

O=S(=O)(O)c1cccc2cccc(Cl)c12
inactive: [1] 9.7% | [2] -7.4% | [3] 10.9%

NC(=O)c1ccccc1OCC(O)CO (stereo unspecified)
inactive: [1] -7.6% | [2] -24.4% | [3] 26.1%

C=CCNC(=O)C(O)C(O)C(=O)NCC=C (stereo unspecified)
inactive: [1] -25.1% | [2] -32.5% | [3] -21.2%

Cc1cccc(C2NC(=O)c3ccccc3N2)c1 (stereo unspecified)
inactive: [1] 9.35% | [2] -15.8% | [3] 10.5%

Cc1ccc(N2C(=O)CC(Sc3ccccc3N)C2=O)cc1Cl (stereo unspecified)
inactive: [1] -15.5% | [2] -35.6% | [3] -11.9%

CCN(CC)CCN(C)CC(=O)Nc1ccccc1C
inactive: [1] 1.9% | [2] 6.3% | [3] 38.4%

Cc1n[nH]c(=O)n(/N=C\c2c[nH]c3ccccc23)c1=O
inactive: [1] 0.2% | [2] -4.55% | [3] -1.55%

NS(=O)(=O)c1ccc(NC(=O)/C=C/C(=O)O)cc1
inactive: [1] -11.9% | [2] -10.4% | [3] -4%

CC(C)CC(NC(=O)CCl)C(=O)NCC(=O)O (stereo unspecified) (ClAc-[ξL]-Gly-OH)
inactive: [1] 8.05% | [2] 9.65% | [3] -3.75%

Cc1nc2c(Cl)c(Cl)ccc2s1
inactive: [1] 3.6% | [2] -20.9% | [3] 24.2%

CCN(CC#N)c1ccc(Nc2cc(Cl)ccc2Cl)cc1
inactive: [1] 8.75% | [2] -22.1% | [3] 0.3%

O=C1c2ccccc2C(=O)N1/N=C/c1cc(Cl)cc(Cl)c1O
inactive: [1] 0.95% | [2] -17.4% | [3] -4.95%

COc1ccc(C(CCl)(CCl)c2ccc(OC)c(N)c2)cc1N
inactive: [1] 12.3% | [2] 14% | [3] 28.6%

N#C/C(=C\c1ccc(-c2ccccc2)cc1)C(N)=O
inactive: [1] 32% | [2] 8.6% | [3] 27.6%

N#CCC(=O)OCCCCOC(=O)CC#N
inactive: [1] -8.3% | [2] -22.3% | [3] 15.4%

CCOC(=O)NC(C)(C)CN(C(=O)OCC)C(C)(C)CO
inactive: [1] 3.5% | [2] -26.2% | [3] 8.05%

COc1ccccc1N1C(=O)CC(Sc2ccccc2N)C1=O (stereo unspecified)
inactive: [1] -2.4% | [2] -19.4% | [3] 13.1%

O=c1oc(-c2ccccc2)nc2cc(Cl)ccc12
inactive: [1] -0.3% | [2] 0.25% | [3] 1.35%

Cc1ccc2nc3c(nc2c1)-c1cccc2cccc-3c12
inactive: [1] -18.6% | [2] -43% | [3] -12.4%

COc1cc(C2N(c3ccccc3)CCN2c2ccccc2)cc(OC)c1OC
inactive: [1] 59% | [2] 62.9% | [3] 43.1%

CCOc1ccc(N2C(=O)C3C4c5ccccc5C(c5ccccc54)C3C2=O)cc1 (stereo unspecified)
inactive: [1] 27% | [2] 6.45% | [3] 29%

COc1cc(/C=C2/SC(=S)NC2=O)cc(OC)c1OC
inactive: [1] 16.8% | [2] -1.4% | [3] 19.4%

O=C1CCC2CN3CCc4c([nH]c5ccccc45)C3CC2C1 (stereo unspecified)
inactive: [1] 26.2% | [2] 14.4% | [3] 32.7%

COc1cc(/C=N\Nc2ccccc2[N+](=O)[O-])cc(OC)c1OC
inactive: [1] -11.4% | [2] -25.4% | [3] -12.9%

O=C(O)C1=C(C2CCCCC2)C(=O)c2ccccc21
inactive: [1] 7.75% | [2] -15.8% | [3] 20.9%

O=C(O)COC1CC(=O)N2c3ccccc3C34CCN5C(=O)C(=O)C(CC53)C1C24 (stereo unspecified)
inactive: [1] -1.7% | [2] -24.9% | [3] -9.5%

O=C1c2ccccc2C(=O)c2c1cccc2N1C(=O)C=CC1=O
inactive: [1] 51.2% | [2] 37.9% | [3] 63.7%

O=[N+]([O-])c1ccc2nc3c4ccccc4c4ccccc4c3nc2c1
inactive: [1] 53.1% | [2] -1.1% | [3] 3.65%

O=C(O)c1ccccc1C(=O)NNC(=O)c1ccccc1C(=O)O
inactive: [1] 4.65% | [2] -5.3% | [3] -13.6%

C#Cc1c(-c2c[nH]c3ccccc23)ccc[n+]1C
inactive: [1] -12.5% | [2] -36.1% | [3] -24.4%

Cc1ccc(COC(=O)c2cccnc2)cc1
inactive: [1] -16.4% | [2] -18.6% | [3] 8.65%

CCOC(=O)c1sc(N)c(C(=O)OCC)c1C
inactive: [1] -38.2% | [2] -46.8% | [3] -20.1%

Fc1ccccc1Nc1n[nH]c(=S)s1
inactive: [1] 55.9% | [2] 56.7% | [3] 38.8%

COc1cc(-c2cc(=O)c3ccc(O)cc3o2)cc(OC)c1OC
inactive: [1] 10.1% | [2] -32.4% | [3] 2.2%

CC12CC3CC(C(Cl)C(=O)O)(C1)CC(C(Cl)C(=O)O)(C3)C2 (stereo unspecified)
inactive: [1] 52.1% | [2] 14.5% | [3] 46.6%

Cc1ccccc1CC1c2[nH]c3ccccc3c2CCN1C (stereo unspecified)
inactive: [1] -9.95% | [2] -50.5% | [3] -22.4%

CCCCCCCCCC(O)CCCCC (stereo unspecified)
inactive: [1] -1.85% | [2] -21.2% | [3] 15.3%

C(=NCC1CCC(CN=Cc2ccco2)CC1)c1ccco1 (stereo unspecified)
inactive: [1] -21% | [2] -24.8% | [3] -12.5%

O=C1NC(c2ccc3ccccc3c2)Nc2ccccc21 (stereo unspecified)
inactive: [1] -2.85% | [2] -9.2% | [3] 19.1%

CCC(C)NCCNCCNC(C)CC (stereo unspecified)
inactive: [1] -9% | [2] -11.1% | [3] 0.8%

O=[N+]([O-])c1cc([N+](=O)[O-])c2nc3ccccn3c2c1
inactive: [1] -1.85% | [2] -43.9% | [3] -11.7%

COC(=O)C/C(=C/C=C1/C(=O)ON=C1C)c1c(C)[nH]oc1=O
inactive: [1] -10.9% | [2] -29.9% | [3] -16.9%

CCOC(=O)c1sc(N)nc1-c1ccccc1
inactive: [1] 10.7% | [2] 4% | [3] 24.6%

CC(O)Cn1cnc2c1c(=O)n(C)c(=O)n2C (stereo unspecified)
inactive: [1] -40.1% | [2] -42.8% | [3] -30.1%

COc1ccc2c(c1C)CN1CCc3cc4c(cc3C1=C2)OCO4
inactive: [1] 23.1% | [2] 17.4% | [3] 61.1%
